More than one record can exist for a structure, and the calls need not agree. Calls of active or inactive are those of the source. The calls were made as follows: active = hit-call score of the fitted dose curve at least 0.9, where 1 is the maximum; inactive = score below 0.9.

Assay [1] concerns the target Transcription factor E2F1 (Homo sapiens) (UniProt Q01094). Put plainly: ATG_E2F_CIS: Attagene CIS-FACTORIAL HepG2 Assay for human E2F Transcription Factor 1 (AID 2282935). The following applies: HepG2 Attagene cis-reporter, E2F reporter RNA transcripts; actives raise or lower the signal. Put shortly: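 In this cis-factorial format, endogenous factor activity drives transfected reporters in HepG2; transcripts collected at 24 h are quantified by fluorescence after RT-PCR and capillary separation.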

A short description of assay [2]: ATG_E_Box_CIS: Attagene CIS-FACTORIAL HepG2 Assay for human Enhancer Box (E-box) (AID 2282936). The following applies: HepG2 E-box cis-reporter transcription, actives raise or lower the signal. Put shortly: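 Measured 24 h post-dosing in HepG2 cells transfected with multiple cis-regulated reporter units, signal being reporter mRNA induction detected by fluorescent RT-PCR with capillary electrophoresis; gain or loss fitted against DMSO.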

Assay [3] is described as follows: ATG_M_61_CIS: Attagene CIS-FACTORIAL HepG2 Assay for M61 Transcription Factor (Internal Marker) (AID 2282937). Particulars: HepG2 Attagene CIS-FACTORIAL M61 internal marker reporter; actives raise or lower the signal. Put shortly:
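Using transiently transfected HepG2 liver cells, reporter transcript levels were assessed 24 h post-dosing by RT-PCR and capillary electrophoresis. Changes in either direction were fitted relative to DMSO controls.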

Assay [4] is described as follows: ATG_EGR_CIS: Attagene CIS-FACTORIAL HepG2 Assay for human Early Growth Response 1 (EGR1) (AID 2282938). The following applies: HepG2 Attagene CIS-FACTORIAL EGR reporter mRNA; actives raise or lower the signal. The procedure, abridged:
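Fluorescent capillary-electrophoresis signal of reporter cDNA fragments serves as read-out. HepG2 cells bear transiently transfected cis-promoter reporter units and are exposed 24 h; gain- or loss-of-signal is fitted against DMSO.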

Assay [5] in a line: ATG_M_19_CIS: Attagene CIS-FACTORIAL HepG2 Assay for M19 Transcription Factor (Internal Marker) (AID 2282939). The following applies: HepG2 Attagene CIS-FACTORIAL M19 internal marker reporter; actives raise or lower the signal. The procedure, abridged: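 HepG2 cells transiently transfected with cis-regulated multiplexed reporter units, dosed 24 h. Reporter mRNA quantified by RT-PCR and capillary electrophoresis; internal background marker fitted bidirectionally versus DMSO.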

Assay [6] can be described thus: ATG_ERE_CIS: Attagene CIS-FACTORIAL HepG2 Assay for Estrogen Response Element (ERE) (AID 2282940). The following applies: HepG2 ERE cis-reporter, Attagene RNA transcript; actives raise or lower the signal. Put shortly: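 HepG2 cells transiently transfected with multiplexed cis-element reporter units, measuring endogenous transcription factor activity; ERE reporter mRNA quantified after 24 h exposure by RT-PCR, fluorescent labelling, HpaI digestion and capillary electrophoresis. Bidirectional change versus DMSO.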

Assay [7] in a line: ATG_Ets_CIS: Attagene CIS-FACTORIAL HepG2 Assay for human Erythroblast Transformation Specific (ETS) (AID 2282941). Particulars: HepG2 ETS cis-reporter transcription, actives raise or lower the signal. Put shortly:
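Endogenous transcription factor activity read as reporter mRNA via RT-PCR and capillary electrophoresis, with gain or loss fitted bidirectionally against DMSO. Human HepG2 liver cells, transiently transfected CIS reporter constructs, 24 h exposure.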

Assay [8] concerns the target Hepatocyte nuclear factor 3-beta (Homo sapiens) (UniProt Q9Y261). In words: ATG_FoxA2_CIS: Attagene CIS-FACTORIAL HepG2 Assay for human Forkhead box A2 (FOXA2) (AID 2282942). Particulars: HepG2 cis-reporter transcription factor activity, 24 h; actives raise or lower the signal. Put shortly:
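Fluorescence signal of reporter cDNA fragments, separated by capillary electrophoresis, reflects endogenous transcription factor activity in transfected HepG2 after 24 h. Both increases and decreases fitted against DMSO.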

A short description of assay [9]: ATG_FoxO_CIS: Attagene CIS-FACTORIAL HepG2 Assay for human Forkhead box O (FoxO) (AID 2282943). The following applies: HepG2 Attagene cis-reporter, FoxO element, mRNA; actives raise or lower the signal. Put shortly:
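Values reflect reporter mRNA induction or loss in HepG2 cells 24 h post-dosing, fitted bidirectionally with DMSO as negative control and baseline. Detection used RT-PCR and fluorescence capillary electrophoresis.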

The nature of assay [10]: ATG_GATA_CIS: Attagene CIS-FACTORIAL HepG2 Assay for human GATA Binding Protein (AID 2282944). The following applies: HepG2 GATA cis-element reporter, Attagene multiplex mRNA; actives raise or lower the signal. Put shortly:
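HepG2 cells transiently transfected with multiplexed cis-element reporter units measure endogenous GATA activity; after 24 h compound exposure, reporter mRNA quantified by RT-PCR and capillary electrophoresis. Changes fitted in both directions vs DMSO.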

Chain of Hepatocyte nuclear factor 3-beta (Homo sapiens) (Q9Y261 whole entry, looked up, the tested form may be a part): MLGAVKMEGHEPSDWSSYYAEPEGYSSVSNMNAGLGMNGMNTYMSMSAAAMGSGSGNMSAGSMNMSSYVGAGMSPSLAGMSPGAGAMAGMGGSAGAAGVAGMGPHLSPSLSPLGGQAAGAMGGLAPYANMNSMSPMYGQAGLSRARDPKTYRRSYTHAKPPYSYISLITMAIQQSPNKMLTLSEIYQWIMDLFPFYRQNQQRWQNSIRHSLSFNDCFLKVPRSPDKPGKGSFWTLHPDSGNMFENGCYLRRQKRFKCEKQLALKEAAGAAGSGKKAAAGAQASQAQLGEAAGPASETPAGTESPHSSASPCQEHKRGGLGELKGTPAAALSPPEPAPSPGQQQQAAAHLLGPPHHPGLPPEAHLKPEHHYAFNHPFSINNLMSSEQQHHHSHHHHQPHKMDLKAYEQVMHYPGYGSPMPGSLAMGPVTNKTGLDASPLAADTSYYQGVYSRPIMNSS
Chain of Transcription factor E2F1 (Homo sapiens) (Q01094 whole entry, looked up): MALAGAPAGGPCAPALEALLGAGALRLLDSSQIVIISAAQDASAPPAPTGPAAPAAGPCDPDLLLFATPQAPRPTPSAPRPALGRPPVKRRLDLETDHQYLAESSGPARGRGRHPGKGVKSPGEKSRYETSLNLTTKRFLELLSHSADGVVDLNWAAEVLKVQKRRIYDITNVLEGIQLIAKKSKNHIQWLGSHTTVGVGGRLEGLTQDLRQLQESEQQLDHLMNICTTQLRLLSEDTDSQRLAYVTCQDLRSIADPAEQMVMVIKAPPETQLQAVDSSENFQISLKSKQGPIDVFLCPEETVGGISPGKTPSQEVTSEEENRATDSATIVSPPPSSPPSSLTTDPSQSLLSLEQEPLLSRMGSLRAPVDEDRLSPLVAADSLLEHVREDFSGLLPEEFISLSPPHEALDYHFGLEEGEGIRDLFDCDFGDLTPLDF

As to `O=C(Cl)C(F)(F)C(F)(F)C(F)(F)C(F)(F)C(F)(F)C(F)(F)C(F)(F)C(F)(F)F`, the result in assay [1], in assay [2], in assay [3], in assay [4], in [5] and in [6] was inactive. Besides, the compound was called inactive in assay [7], in [8], in assay [9] and in assay [10].

Take `O=C(O)C(F)(F)C(F)(F)OC(F)(F)F`: the compound was called inactive in [1], in assay [2], in assay [3], in assay [4], in assay [5] and in [6]. The result in [7], in [8], in assay [9] and in assay [10] was inactive.

In the case of `COC(=O)CCC(F)(F)C(F)(F)C(F)(F)C(F)(F)F`, the outcome in assay [1], in assay [2], in assay [3], in assay [4], in assay [5] and in [7] was inactive. For the same compound, the compound was classed as inactive in assay [8], in [9] and in assay [10]. In addition, the concentration at half-maximal activity (AC50) in [6] was 6.98 µM (active).

In the case of `FC(F)(F)C(F)(F)C(F)(F)C(F)(F)CCI`, the compound was classed as inactive in assay [1], in assay [2], in assay [3], in [4], in [5] and in assay [6]. The result in assay [7], in assay [8], in [9] and in [10] was inactive. Also, the AC50 in assay [6] is 16.3 µM (active).

Turning to `CCN(CC)c1ccc2c(C)cc(=O)oc2c1`, the result in assay [1], in assay [2], in assay [3], in assay [4], in assay [5] and in assay [6] was inactive. The compound was called inactive in assay [7], in assay [8], in assay [9] and in [10].

For `CC/C=C\CCOC(C)=O`, the compound was classed as inactive in assay [1], in assay [2], in assay [3], in assay [4], in assay [5] and in [6]. In addition, the outcome in [7], in assay [8], in assay [9] and in assay [10] was inactive.

As to `FC(F)(Br)C(F)(F)C(F)(F)C(F)(F)C(F)(F)C(F)(F)Br`, the compound was called inactive in assay [1], in assay [2], in [3], in [4], in [5] and in assay [7]. The compound was called inactive in assay [8], in assay [9] and in assay [10]. Besides, the AC50 in assay [6] is 8.15 µM (active).

On to `CNC(=S)NC`, for which the compound was called inactive in [1], in [2], in [3], in [4], in assay [5] and in assay [6]. Also, the compound was classed as inactive in assay [7], in assay [8], in assay [9] and in assay [10].

Turning to `O=C(CC(=O)C(F)(F)C(F)(F)F)C(F)(F)F`, the call in assay [1], in assay [2], in assay [3], in assay [4], in [5] and in assay [6] was inactive. Also, the compound was called inactive in assay [7], in [8], in assay [9] and in [10].

Consider `OC[C@@H](O)[C@@H](O)[C@H](O)[C@@H](O)CO`, for which the compound was classed as inactive in assay [1], in [2], in assay [3], in [4], in [5] and in assay [6]. In addition, the call in assay [7], in [8], in assay [9] and in assay [10] was inactive. Further, in assay [6], the AC50 is 30.6 µM (active).

On to `CCN(Cc1cccc(S(=O)(=O)O)c1)c1ccc(C(=C2C=CC(=[N+](CC)Cc3cccc(S(=O)(=O)O)c3)C=C2)c2ccc(O)cc2S(=O)(=O)[O-])cc1`, for which the result in [1], in assay [2], in [3], in assay [4], in [5] and in assay [7] was inactive. The outcome in [8], in assay [9] and in assay [10] was inactive. Further, the AC50 in assay [6] was 16.8 µM (active).

On to `O=C(O)C(F)(F)C(F)(F)C(F)(F)F`, for which the call in assay [1], in assay [2], in assay [3], in assay [4], in [5] and in assay [6] was inactive. The result in assay [7], in [8], in assay [9] and in [10] was inactive. For the same compound, in assay [6], the AC50 is 150 µM (active).

Take `C1COCCN1`: the call in assay [1], in assay [2], in assay [3], in assay [4], in assay [5] and in assay [6] was inactive. For the same compound, the compound was called inactive in assay [7], in assay [8], in assay [9] and in [10].

Consider `CC(C)=CCCC(C)CCOC(=O)C(C)C` (stereo unspecified), for which the call in [1], in [2], in assay [3], in [4], in assay [5] and in assay [6] was inactive. Besides, the compound was called inactive in assay [7], in assay [8], in [9] and in assay [10].

As for `FC(F)(I)C(F)(F)C(F)(F)C(F)(F)I`, the outcome in assay [1], in assay [2], in [3], in assay [4], in assay [5] and in [7] was inactive. For the same compound, the result in assay [8], in [9] and in assay [10] was inactive. In addition, in assay [6], the half-maximal activity concentration (AC50) was 0.291 µM (active).

Turning to `O=P(O)(O)OCCC(F)(F)C(F)(F)C(F)(F)C(F)(F)C(F)(F)C(F)(F)F`, the result in assay [1], in assay [2], in assay [3], in assay [4], in [5] and in [7] was inactive. The outcome in assay [8], in assay [9] and in [10] was inactive. The AC50 in assay [6] was 18.3 µM (active).

Consider `FC(F)(F)C(F)(F)C(F)(F)C(F)(F)C(F)(F)CCI`, for which the outcome in assay [1], in assay [2], in [3], in assay [4], in assay [5] and in [7] was inactive. Also, the result in [8], in assay [9] and in [10] was inactive. Moreover, the half-maximal activity concentration (AC50) in assay [6] is 51.2 µM (active).

As for `Nc1ccc(S(=O)(=O)Nc2nccs2)cc1`, the outcome in assay [1], in [2], in assay [3], in assay [4], in [5] and in assay [6] was inactive. Also, the result in assay [7], in [8], in assay [9] and in [10] was inactive.

As to `O=C(O)C(F)(F)C(F)(F)C(F)(F)C(F)(F)F`, the compound was called inactive in assay [1], in [2], in [3], in [4], in assay [5] and in assay [6]. In addition, the result in assay [7], in assay [8], in [9] and in assay [10] was inactive.

`OCCCC(F)(F)C(F)(F)C(F)(F)C(F)(F)C(F)(F)C(F)(F)C(F)(F)F`: the compound was classed as inactive in assay [1], in assay [2], in [3], in assay [4], in assay [5] and in assay [6]. Also, the compound was classed as inactive in assay [7], in [8], in assay [9] and in assay [10]. The AC50 is 72.9 µM (active) in [2]; 80.6 µM (active) in [4]; 264 µM (active) in [5]; 19.9 µM (active) in assay [6]; 50 µM (active) in [7]; 65.3 µM (active) in assay [9]. Moreover, in assay [10], the AC50 is 78.9 µM (active).

For the compound `COC(=O)C1CCC(C(=O)OC)CC1` (stereo unspecified), the compound was classed as inactive in [1], in assay [2], in assay [3], in [4], in assay [5] and in assay [6]. Also, the outcome in assay [7], in assay [8], in assay [9] and in assay [10] was inactive. In addition, the half-maximal activity concentration (AC50) in assay [6] is 20.5 µM (active).
